Pf growth 48h: Primary qHTS for delayed death inhibitors of the malarial parasite plastid, 48 hour incubation | AID 504832, 2011 | Potency, µM (highest dose often 28.7 µM), hits mostly inhibitors | P. falciparum luciferase growth in erythrocytes, 48 h | 5.9% of 310,000 active; active = well fitted inhibition curve with a large enough effect; inconclusive = small, poorly fitted or top-dose-only effect, or another doubt; inactive = no such curve, though single readings can be large or run the other way
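Compounds are pin-transferred into medium, infected erythrocytes (2% hematocrit, 0.1% parasitemia final) are added, and plates sit one parasite generation at 37 C in 5% CO2. Detection reagent is then added and luminescence measured.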
Pf growth 96h: Primary qHTS for delayed death inhibitors of the malarial parasite plastid, 96 hour incubation; P. falciparum luciferase reporter growth, 96 h; Potency, µM (top dose mostly 28.7 µM), most hits filed as inhibitors; 6.9% of 320,000 active; active = well fitted inhibition curve with a large enough effect; inconclusive = small, poorly fitted or top-dose-only effect, or another doubt; inactive = no such curve, though single readings can be large or run the other way
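Cell-based qHTS: luciferase-tagged P. falciparum in erythrocytes (2% hematocrit, 0.05% parasitemia final) incubated with compounds for 96 hours, 37 C, 5% CO2; luciferase detection reagent then added and luminescence measured.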
NS1 inh: qHTS Assay for Inhibitors of Influenza NS1 Protein Function. Potency, µM (highest dose often 46.1 µM). AID 2326, 2010. 0.4% of 270,000 active; note: actives are rising curves; nearly all actives have a fitted effect of over 50% in size
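OD600 was taken as the measure of yeast growth restored by compound in an NS1-expressing S. cerevisiae strain. Cells had been washed out of glucose medium and diluted 1:100 into galactose -URA medium, pH 6.0.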
Shiga inhibitor: A qHTS for Small Molecule Inhibitors of Shiga Toxin. Vero cells, Shiga toxin protein synthesis inhibition reporter. inhibition, % at 38.7 µM. 9.2% of 290,000 active. AID 2315, 2010; in the data active = inhibition mostly above about 28%, no sharp cut-off; inactive = mostly below about 43%
CHX counter: Cycloheximide Counterscreen for Small Molecule Inhibitors of Shiga Toxin | cell reporter, cycloheximide protein synthesis inhibition counterscreen | max response, % | AID 2314, 2010 | 12% of 300,000 active; in the data active = max response mostly above about 13%, no sharp cut-off; inactive = mostly below about 14%; note: read at 38.3 µM for the half of the compounds with a filed dose
SARS PLpro yeast: qHTS of Yeast-based Assay for SARS-CoV PLP; S. cerevisiae expressing SARS-CoV PLpro, growth rescue; Potency, µM (series often up to 32.9 µM), actives largely listed as activators; 0.19% of 330,000 active; note: nearly all actives have a fitted effect of over 55% in size
Of the large screens only hits and unclear results are named; the others gave an inactive call. In the library only some 21% were active in any assay of this set; here they are far more common. Unless noted, calls come from the whole dose curve.

CC(CNC(=O)CCS(=O)(=O)c1ccc2c(c1)NC(=O)CO2)c1ccccc1 (stereo unspecified)	Pf growth 96h inconclusive
COc1ccc(N2CCN(c3cnc4ccccc4n3)CC2)cc1	Shiga inhibitor 70, CHX counter 37
COc1cc(OC)c(C2C(C(=O)O)c3ccccc3C(=O)N2C)cc1OC (stereo unspecified)	Pf growth 96h 15µM
CC(C)(C)OC(=O)N1CCC(NC(=O)c2nc[nH]c2C(=O)N2CCN(C(=O)OC(C)(C)C)CC2)CC1	Pf growth 48h 10µM, Pf growth 96h inconclusive (no result: NS1 inh, Shiga inhibitor, CHX counter)
CC/C(=N/NS(=O)(=O)c1ccc(Cl)cc1)c1ccc(O)cc1	none
Cc1cc(C)c(C(=O)CSc2nc3ccccc3c(=O)[nH]2)cc1C	Pf growth 48h inconclusive, Pf growth 96h inconclusive (no result: NS1 inh)
COc1ccc(C(C(=O)NCC2CCCO2)N(C(=O)c2snc(C(N)=O)c2N)c2ccc(C)cc2)cc1OC (stereo unspecified)	Pf growth 48h 10µM, Pf growth 96h 13µM
O=C(COc1ccccc1O)Nc1ccc(Cl)cc1	Shiga inhibitor 56, CHX counter 28 (no result: Pf growth 96h)
CCCCCCSc1ccc([C@@H]2[C@H]3C(=O)N(C)C(=O)[C@H]3[C@]3(C(=O)OC)CCCCN23)cc1	Pf growth 48h 13µM, Pf growth 96h 12µM (no result: NS1 inh, Shiga inhibitor, CHX counter)
CC1=CC(C)(C)N(S(=O)(=O)c2ccc(F)cc2)c2ccccc21	Pf growth 48h inconclusive (no result: Pf growth 96h)
c1ccc(-c2noc(-c3ccno3)n2)nc1	Shiga inhibitor 48, CHX counter 31
CSC(C(=O)c1cc2ccccc2o1)c1ccccc1 (stereo unspecified)	none (no result: NS1 inh, Shiga inhibitor, CHX counter)
O=C(c1cc(F)ccc1F)C1CCCN(C(=O)c2cccs2)C1 (stereo unspecified)	Pf growth 96h inconclusive
CCc1nc(NCCN2CCOCC2)c2oc3ccccc3c2n1	Pf growth 96h inconclusive (no result: Pf growth 48h)
CCN1C(=Nc2ccc(Cl)cc2)SC/C1=C\C(=O)OC	Pf growth 96h inconclusive, CHX counter 21.8
COc1ccc(S(=O)(=O)N2CCCCC2)cc1NC(=O)CSc1ncccn1	Pf growth 48h inconclusive, Pf growth 96h 11.7µM (no result: NS1 inh, Shiga inhibitor, CHX counter)
CCOC(=O)C(NCCc1ccccc1)(NC(=O)CC)C(F)(F)F (stereo unspecified)	Pf growth 96h inconclusive
N/C(=N\OC(=O)Cc1ccc(Cl)cc1)c1ccccn1	CHX counter 20 (no result: Pf growth 48h)
O=C(Nc1cccnc1)c1cccnc1Cl	none
Cc1cc(OCC(=O)NCc2ccccn2)c2c(C)c(Cc3ccccc3)c(=O)oc2c1	Pf growth 48h inconclusive, Pf growth 96h inconclusive
CCN(CC)c1ccc(/C=N/NC(=S)NCc2ccc(OC)cc2)cc1	Pf growth 48h inconclusive, Pf growth 96h inconclusive, NS1 inh inconclusive
COC(=O)c1ccccc1NC(=O)Cn1cnc2ccc(S(=O)(=O)N3CCC(C)CC3)cc2c1=O	Pf growth 96h inconclusive
CCOCCN1CCN(c2c(C)c(C)nc3cc(-c4cc(OC)cc(OC)c4)nn23)CC1	none (no result: Pf growth 48h)
Cc1cc(OCc2cc(C(=O)N(C)CCc3cnn(C)c3)no2)cc(C)c1Cl	Shiga inhibitor 70, CHX counter 39
COc1ccccc1OCC(=O)N(Cc1nc(-c2ccccc2)no1)C1CCCCC1	Pf growth 48h 13.1µM, CHX counter 15.1 (no result: Pf growth 96h)
COc1ccc(NC(=S)N/N=C/c2cccn2Cc2ccc(F)cc2)cc1	Pf growth 48h inconclusive, Shiga inhibitor 46 (no result: NS1 inh)
O=C(C[n+]1cc(-c2ccc(Cl)cc2)n2c1CCC2)Nc1nc(-c2ccc(F)cc2)cs1	Pf growth 96h inconclusive
O=C(NNC(=O)c1ccc(Br)o1)c1ccc(NC(=O)c2ccccc2)cc1	none
Cc1cc2ncn(C(=O)N3CCC(C)CC3)c2cc1C	Shiga inhibitor 67, CHX counter 28
CC(=O)N1CCN(C(=S)NC(=O)c2ccc(S(=O)(=O)N3CCOCC3)cc2)CC1	NS1 inh inconclusive
CC[C@H](C)[C@H](NC(=O)[C@H](CCC(=O)O)NC(=O)CNC(=O)[C@@H](NC(=O)[C@@H]1CCCN1C(=O)[C@@H](NC(=O)[C@@H]1CCCN1C(=O)[C@@H]1CCCN1C(=O)[C@H](CC(N)=O)NC(=O)[C@H](CC(N)=O)NC(=O)[C@@H](NC(=O)[C@H](CCSC)NC(=O)[C@H](Cc1c[nH]c2ccccc12)NC(=O)CNC(=O)[C@@H](NC(=O)[C@H](CCC(N)=O)NC(=O)[C@@H](N)CCC(=O)O)[C@@H](C)CC)[C@@H](C)O)[C@@H](C)CC)C(C)C)C(=O)O	none (no result: Pf growth 48h, Pf growth 96h, NS1 inh, SARS PLpro yeast)
Cc1ccc(N=C2CCCN2Cc2ccccc2)c(C#N)c1	Pf growth 96h inconclusive, Shiga inhibitor active, CHX counter 18
CC1CCc2c(sc(/N=C/c3cccnc3)c2C(N)=O)C1 (stereo unspecified)	Pf growth 96h inconclusive, CHX counter 16
C[C@@H](CN1CCC(Cc2ccccc2)CC1)[C@@H](O)c1ccc(O)cc1	Pf growth 48h inconclusive (no result: Shiga inhibitor, CHX counter, SARS PLpro yeast)
CCCn1c(=N)n(CC(O)COc2ccc(C)cc2)c2ccccc21 (stereo unspecified)	Pf growth 48h 2.1µM, Pf growth 96h 5.2µM
O=[N+]([O-])c1ccccc1NCCNS(=O)(=O)c1ccc(Cl)cc1	Pf growth 96h inconclusive
O=C(NCc1ccccc1)C1CCCN(S(=O)(=O)c2cccc3nsnc23)C1 (stereo unspecified)	Pf growth 96h inconclusive
N#Cc1ccccc1-c1csc(N2CCC(C(N)=O)CC2)n1	none (no result: NS1 inh, Shiga inhibitor, CHX counter, SARS PLpro yeast)
Cc1ccccc1-n1sc2cc(F)ccc2c1=O	Pf growth 48h inconclusive (no result: NS1 inh)
COc1ccc(NC(=O)N2c3ccccc3C(C)=CC2(C)C)cc1	Shiga inhibitor 38, CHX counter 20 (no result: NS1 inh)
COc1ccc(NC(=O)C2CCCN(S(=O)(=O)c3ccc4c(c3)CC(C)N4C(C)=O)C2)cc1 (stereo unspecified)	Pf growth 48h 13µM
c1ccc2c(-c3cn4ccccc4n3)c[nH]c2c1	Pf growth 48h inconclusive, Pf growth 96h inconclusive, Shiga inhibitor 142, CHX counter 43 (no result: NS1 inh)
CC1(c2ccc(Cl)cc2)NC(=O)CS1 (stereo unspecified)	Pf growth 96h 0.262µM
O=C(c1cccc(OCc2ccccc2)c1)N1CCOCC1	Pf growth 96h inconclusive, CHX counter 13 (no result: NS1 inh)
O=C(OC[C@H]1O[C@@H](OC(=O)c2cc(O)c(O)c(OC(=O)c3cc(O)c(O)c(O)c3)c2)[C@H](OC(=O)c2cc(O)c(O)c(OC(=O)c3cc(O)c(O)c(O)c3)c2)[C@@H](OC(=O)c2cc(O)c(O)c(OC(=O)c3cc(O)c(O)c(O)c3)c2)[C@@H]1OC(=O)c1cc(O)c(O)c(OC(=O)c2cc(O)c(O)c(O)c2)c1)c1cc(O)c(O)c(OC(=O)c2cc(O)c(O)c(O)c2)c1	Pf growth 48h inconclusive, Pf growth 96h 9.3µM (no result: NS1 inh, Shiga inhibitor, CHX counter)
COc1cccc(OC)c1C(=O)NC(=S)Nc1ccc2c(c1)C(=O)N(C)C2=O	Pf growth 48h 1.7µM, Pf growth 96h inconclusive
CN(CC(=O)Nc1ccc(Cl)c(C(F)(F)F)c1)C(=O)c1ccc(OCC2CCCO2)cc1 (stereo unspecified)	Pf growth 96h inconclusive (no result: NS1 inh, Shiga inhibitor, CHX counter)
COC(=O)c1cc2c(C(F)(F)F)nn(C)c2s1	none
Cc1ccc(OCC(=O)c2cc(C)c(C)cc2C)c([N+](=O)[O-])n1	none (no result: Pf growth 48h)
CCN(Cc1ccccc1)Cc1ccc(OCc2ccccc2)cc1	CHX counter 15.0
CCC(=O)N/C(N)=N/c1nc(C)c2cc(OC)ccc2n1	Pf growth 48h 3.3µM, Shiga inhibitor 71, CHX counter 23
CC(C)(C)n1cc(C(=O)c2ccc3ccccc3c2O)cn1	Shiga inhibitor 46.4 (no result: NS1 inh)
COc1ccc(CN2CCNC(=O)C2CC(=O)NCC2CCOCC2)c(F)c1 (stereo unspecified)	Pf growth 96h 10.4µM
Oc1ccccc1/C=N/NC(=S)NCCc1ccccc1	Pf growth 48h inconclusive, Pf growth 96h inconclusive
COc1ccc(C2C(C(=O)Nc3cccc(OC)c3)c3ccccc3C(=O)N2C)cc1 (stereo unspecified)	Pf growth 48h inconclusive (no result: NS1 inh)
